Experimental findings from PubChem BioAssay AID1347074 (Center for Chemical Genomics, University of Michigan, 2019) are described below.

In all, about 47,000 compounds went through this assay and about 2,800 (6%) were called active. Cut-off read from the data, not from the text of the source: active = z-score above about 3 (passing the limit was not always enough); inactive = the rest. For the sample, actives were picked, then their nearest neighbours and some compounds at random.

The assay deals with Endoribonuclease Dicer (Homo sapiens) (UniProt Q9UPY3). As to the kind of experiment: Dicer cleavage of pre-miR-21 blockers – biochemical, cat-ELCCA, chemiluminescence, primary screen (AID 1347074).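 Note: plate controls were vehicle for no effect and no enzyme for full effect; higher signal means more uncleaved substrate so more Dicer inhibition.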 To be noted: cat-ELCCA pre-miR-21 Dicer processing, at 25 µM, hits give high values.
Sequence of Endoribonuclease Dicer (Homo sapiens) (Q9UPY3 whole entry, looked up): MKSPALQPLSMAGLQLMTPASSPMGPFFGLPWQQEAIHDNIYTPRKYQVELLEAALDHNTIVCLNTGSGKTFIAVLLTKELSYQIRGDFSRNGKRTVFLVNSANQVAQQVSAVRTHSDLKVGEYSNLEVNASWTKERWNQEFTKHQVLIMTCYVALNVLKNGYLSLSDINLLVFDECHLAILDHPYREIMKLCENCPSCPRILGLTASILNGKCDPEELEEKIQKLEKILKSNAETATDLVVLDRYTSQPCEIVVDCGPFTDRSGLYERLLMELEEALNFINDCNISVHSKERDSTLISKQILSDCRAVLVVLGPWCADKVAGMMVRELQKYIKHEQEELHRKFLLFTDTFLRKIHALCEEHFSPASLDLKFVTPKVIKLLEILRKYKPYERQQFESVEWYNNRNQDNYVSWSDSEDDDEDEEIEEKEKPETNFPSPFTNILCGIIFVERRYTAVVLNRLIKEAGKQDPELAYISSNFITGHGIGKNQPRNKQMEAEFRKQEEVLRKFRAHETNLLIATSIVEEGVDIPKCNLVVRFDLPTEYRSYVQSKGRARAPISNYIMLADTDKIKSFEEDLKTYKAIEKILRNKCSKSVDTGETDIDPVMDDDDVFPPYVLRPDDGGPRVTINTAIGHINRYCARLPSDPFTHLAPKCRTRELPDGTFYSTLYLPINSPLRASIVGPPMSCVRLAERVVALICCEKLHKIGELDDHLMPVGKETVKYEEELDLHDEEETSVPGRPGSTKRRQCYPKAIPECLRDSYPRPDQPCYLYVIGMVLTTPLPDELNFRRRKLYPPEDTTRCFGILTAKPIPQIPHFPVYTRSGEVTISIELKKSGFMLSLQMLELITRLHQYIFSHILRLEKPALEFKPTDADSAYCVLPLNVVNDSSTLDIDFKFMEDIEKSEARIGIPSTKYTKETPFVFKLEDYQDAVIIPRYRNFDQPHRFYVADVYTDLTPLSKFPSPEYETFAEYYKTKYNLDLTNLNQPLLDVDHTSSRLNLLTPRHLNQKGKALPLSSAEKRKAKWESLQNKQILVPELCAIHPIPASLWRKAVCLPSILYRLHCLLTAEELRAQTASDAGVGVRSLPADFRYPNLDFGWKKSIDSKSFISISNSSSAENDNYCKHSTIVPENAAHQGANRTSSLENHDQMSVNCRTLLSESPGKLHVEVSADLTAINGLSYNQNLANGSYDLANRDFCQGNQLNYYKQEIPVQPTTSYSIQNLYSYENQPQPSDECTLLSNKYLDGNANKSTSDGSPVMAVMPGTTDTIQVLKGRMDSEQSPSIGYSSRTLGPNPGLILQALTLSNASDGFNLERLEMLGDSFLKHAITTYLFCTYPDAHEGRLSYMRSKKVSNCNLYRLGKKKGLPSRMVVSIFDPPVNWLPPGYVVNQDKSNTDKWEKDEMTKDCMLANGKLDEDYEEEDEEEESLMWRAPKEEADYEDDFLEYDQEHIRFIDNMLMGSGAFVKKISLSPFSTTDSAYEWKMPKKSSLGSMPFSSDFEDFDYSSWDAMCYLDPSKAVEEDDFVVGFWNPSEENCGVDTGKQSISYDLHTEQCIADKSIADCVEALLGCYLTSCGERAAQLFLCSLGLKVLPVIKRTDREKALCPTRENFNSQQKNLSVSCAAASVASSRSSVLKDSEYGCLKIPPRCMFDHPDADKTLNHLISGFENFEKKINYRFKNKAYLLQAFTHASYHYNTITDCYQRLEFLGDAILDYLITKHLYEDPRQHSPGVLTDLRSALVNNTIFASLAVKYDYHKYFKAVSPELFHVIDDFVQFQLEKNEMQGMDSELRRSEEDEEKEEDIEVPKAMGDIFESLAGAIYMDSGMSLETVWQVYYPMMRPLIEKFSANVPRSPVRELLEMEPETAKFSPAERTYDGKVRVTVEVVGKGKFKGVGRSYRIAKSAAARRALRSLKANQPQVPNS
Take `CCOC(=O)c1cnn2c1nc(Oc1cc(C(F)(F)F)cc(C(F)(F)F)c1)c1ccccc12`: the z-score is -0.15 (inactive). For the molecule `CC1=N/C(=C/c2ccccc2Cl)C(=O)O1`, the z-score was 3.5 (active). As for `Cc1cccc(NC(c2cccc(F)c2)c2ccc3ccc(C)nc3c2O)n1` (stereo not given), the figure is 0.62 (inactive). For `CCCCCCC#Cc1cncc(-c2nnc(SCC(=O)Nc3ccccc3)n2C)c1`, the z-score is 0.64 (inactive).

On to `O=c1oc2cc(S(=O)(=O)N3CCCCC3)ccc2c2ccc(S(=O)(=O)N3CCCCC3)cc12`, for which the z-score is 1.67 (inactive). Consider `O=C1COCC(=O)N1c1ccc2c(c1)OCO2`, for which the z-score is 3.01 (active).

With `CCCN1C(=O)C(O)(CC(=O)c2ccc(C(C)(C)C)cc2)c2ccccc21` (stereo not given), the z-score was -0.52 (inactive). Take `CC(C)c1nnc(NC(=O)Cn2c(=O)sc3ccccc32)s1`: the z-score was 0.59 (inactive).

Turning to `CC(C)Oc1ccc(C2N3CC4(C)CN2CC(C)(C3)C4)cc1` (stereo not given), the z-score was 2.35 (inactive). In the case of `CCOC(=O)Cn1c(Sc2nc3c(c(=O)n(C)c(=O)n3C)n2C)nc2ccccc21`, the z-score is 2.22 (inactive). Consider `CCN1C(=O)C2(/C(=C(/O)c3ccccc3)C(=O)C(=O)N2CCCOC)c2ccccc21` (stereo not given), for which the z-score is 3.53 (active). As for `O=C1CC(c2ccccc2)Cc2nc(N3CCN(Cc4ccc5c(c4)OCO5)CC3)ncc21` (stereo not given), the z-score is -1.59 (inactive). With `CCC(CC)NC(=O)C1c2ccccc2Oc2ccccc21`, the z-score was 6.16 (active). Regarding `O=C1/C(=C/c2cc(Br)cs2)Cc2ccccc21`, the z-score is -0.91 (inactive).

In the case of `Cc1ccc(N2C(=O)c3oc4ccccc4c(=O)c3C2c2cccnc2)nc1` (stereo not given), the z-score is 3.52 (active).

For `CCOC(=O)c1ccc(NC(=S)N(Cc2ccccc2)C(C)C)cc1`, the z-score was -0.22 (inactive). On to `Cc1cc(C)n(C(=O)COc2ccc3ccccc3c2Br)n1`, for which the z-score is 2.85 (inactive). With `O=c1ccn(C2CCCO2)c(=O)n1Cc1ccccc1F` (stereo not given) the figure was 0.96 (inactive); with `O=C(O)/C=C/C(=O)N1CCN(c2nccc(C(F)(F)F)n2)CC1`, 0.2 (inactive); with `O=C1CCCC2=C1C(c1ccc([N+](=O)[O-])o1)Nc1ccc(C(=O)c3ccccc3)cc1N2` (stereo not given), 4.19 (active). For `Cc1cc(C)c(C#N)c(Nc2cccc(Br)c2)n1`, the z-score is 0.66 (inactive). With `C#CC(CCN1CCCCC1)(OC)c1ccccc1` (stereo not given) the figure was -0.6 (inactive); with `Cc1cc(C)cc(Oc2coc3cc(OCC(=O)OC(C)C)ccc3c2=O)c1`, 0.93 (inactive).

In the case of `O=C(NC1(NCc2ccc(Cl)cc2)C(=O)c2ccccc2C1=O)c1ccc(C(F)(F)F)cc1`, the z-score is 0.41 (inactive).

For `Cc1ccc2nc(CCC(=O)O)[nH]c2c1`, the z-score is 1.6 (inactive).

Regarding `Cc1nc(-c2ccc(C(F)(F)F)cc2)[nH]c(=O)c1Oc1ccc(Cl)cc1Cl`, the z-score is 0.23 (inactive). Regarding `O=C(CS(=O)(=O)c1ccc(C(F)(F)F)cn1)NNC(=O)c1ccccc1`, the z-score is 0.59 (inactive).

With `CC(C)c1ccc(C2N3CC4(C)CN2CC(C)(C3)C4)cc1` (stereo not given), the z-score was 4.83 (active). With `CCc1ccnc(NS(=O)(=O)c2ccc3c(c2)OCCO3)c1` the figure was 0.59 (inactive). As to `O=C1CC(NCC2CCCCC2)C(=O)N1c1ccccc1` (stereo not given), the z-score is 3.63 (active).

With `O=[N+]([O-])c1cccc(C2CC(c3ccccc3)=Nc3ccccc3S2)c1` (stereo not given), the z-score was -1.81 (inactive). As for `O=C(NCCc1c[nH]c2ccccc12)C(=O)NCC1CCCO1` (stereo not given), the figure is -1.03 (inactive); as for `Cc1ccc2nc(-c3ccc(NS(=O)(=O)c4ccc(Cl)s4)cc3)sc2c1`, 4.31 (active); as for `CCN(CC)C(=O)c1c(NC(=O)c2cccs2)sc2c1CCCCC2`, -1.54 (inactive).

For the molecule `CC1([N+](=O)[O-])COC(c2ccccc2)OC1` (stereo not given), the z-score was 1.75 (inactive). In the case of `Clc1ccc(-c2nn3c(-c4ccc(Cl)cc4)nnc3s2)cc1`, the z-score was 0.14 (inactive). As for `CCOC(=O)C(Nc1cccc(Cl)c1)C(=O)OCC`, the z-score is -1.26 (inactive).

With `COc1ccc(O)c(C2=NN3C(C2)c2cccc(OC)c2OC3c2ccccc2)c1` (stereo not given), the z-score was 1.51 (inactive). On to `Cc1ccc(-n2nnnc2-c2cnc3ccccc3c2C)cc1`, for which the z-score was -0.58 (inactive). As for `O=[N+]([O-])c1cc(Br)cnc1Sc1n[nH]c(-c2cccs2)n1`, the z-score was -0.81 (inactive). With `CCc1nc(-c2ccc(-c3ccccc3)nc2OC)no1` the figure was 0.85 (inactive); with `CSc1ccc(C2C(C(=O)OCC3CCCO3)=C(C)NC3=C2C(=O)CC(C)(C)C3)cc1` (stereo not given), 0.6 (inactive). In the case of `Cc1ccc(S(=O)(=O)NC(=O)Nc2nc(-c3ccc(F)c(F)c3)cs2)cc1`, the z-score was -0.18 (inactive). Turning to `O=C1/C(=C/c2ccc(Cl)cc2)CCC/C1=C\c1ccc(Cl)cc1`, the z-score is -1.13 (inactive). Regarding `CCCCCOC(=O)COc1ccc2c(=O)c(Oc3cccc(C)c3)coc2c1`, the z-score is -1.17 (inactive). For the molecule `Fc1ccc2onc(-c3cnn(-c4ccccc4)c3)c2c1`, the z-score is 3.3 (active). For the molecule `CCOC(=O)c1ccc(NCN2C(=O)c3ccccc3C2=O)cc1`, the z-score is 0.49 (inactive). With `CCN1/C(=C\C=C\c2scc[n+]2CC)Sc2c1ccc1ccccc21` the figure was -2.64 (inactive); with `O=c1c(-c2ccccc2)coc2cc(O)ccc12`, 3.37 (active); with `CC1=NOC(=O)C1C(c1cccc(Br)c1)c1c(C)[nH]n(-c2ccccc2)c1=O` (stereo not given), -4.75 (inactive).

For `CC1=C(C(=O)OCC2CCCO2)C(c2ccc(-c3ccccc3)cc2)C2=C(CCCC2=O)N1` (stereo not given), the z-score is 1.9 (inactive).

For `O=C(O)C1C2C=CC(C2)C1C(=O)N1CCN(CCO)CC1` (stereo not given), the z-score is 3.56 (active).

Consider `Fc1ccc(-c2cc3ncc4c(n3n2)-c2cc(F)ccc2OC4)cc1`, for which the z-score is -1.86 (inactive). Regarding `Cc1nc(-c2cc(C#N)c(SCCNS(=O)(=O)c3ccc(Cl)cc3Cl)nc2C)cs1`, the z-score is -0.5 (inactive). On to `COC(=O)c1ccc(S(=O)(=O)NCc2ccccc2)n1C`, for which the z-score is 1.21 (inactive). In the case of `COc1ccc2c(c1)CCCC2=Nc1ccccc1C(F)(F)F`, the z-score was 4.81 (active). Turning to `COc1cc2c(cc1OC)C(c1ccccc1)=NC(C)(C)C2`, the z-score is 0.36 (inactive). For `N#C/C(=C\c1sccc1Oc1ccccc1)S(=O)(=O)c1ccc(Cl)cc1`, the z-score was -1.9 (inactive).

In the case of `CCOC(=O)C(NC(=O)c1ccccc1)(OC(C)C)C(F)(F)F` (stereo not given), the z-score was 0.49 (inactive). On to `Oc1ccccc1-c1nc(/C=C/c2cccs2)no1`, for which the z-score was 2.56 (inactive).

For the molecule `O=C1CC(=O)CC(c2cccc(Cl)c2)C1`, the z-score was -0.3 (inactive). As for `CCCCNC(=O)Nc1onc(-c2c(Cl)cccc2Cl)c1C(=O)OC`, the z-score was 0.02 (inactive). Take `Cc1cc(C)c2c(c1)C(=O)C(c1cc(=O)c3ccccc3[nH]1)C2=O` (stereo not given): the z-score is 1.92 (inactive). As to `CC1=CC(C)(C)N(C(=O)NC2CCCCC2)c2ccc(C)cc21`, the z-score is -5.39 (inactive). As for `Cc1[nH]c2ccccc2c1C1(O)C(=O)Nc2ccccc21` (stereo not given), the z-score was 0.91 (inactive). Take `CN(C)NC(=O)c1csnc1-c1c(Cl)cccc1Cl`: the z-score is 3.48 (active). For `COc1ccc(CCNC(N)=O)cc1OC`, the z-score was 5.13 (active). Turning to `CSc1sc(C(=O)NN)cc1C#N`, the z-score was 1.26 (inactive). Consider `COc1cccc(N2C(=O)C3ON(c4ccccc4)C(c4ccco4)C3C2=O)c1` (stereo not given), for which the z-score is 1.03 (inactive). For the molecule `Cc1cc(C)cc(Oc2coc3cc(OCC(=O)O)ccc3c2=O)c1`, the z-score was -0.66 (inactive).

With `C=CCOc1cccc(C2c3c(oc4ccccc4c3=O)C(=O)N2c2ccc(C)cn2)c1` (stereo not given), the z-score was 0.54 (inactive). With `O=C(c1ccco1)N1CCC2(Cl)CCCCC2C1c1ccccc1` (stereo not given) the figure was -2.84 (inactive); with `O=C1NNC(c2ccccc2)=N/C1=C\c1ccc(Cl)cc1`, -3.16 (inactive); with `COc1ccc(Nc2ncnc3sc(-c4ccccc4)cc23)c(OC)c1`, 8.39 (active). With `C=CCN(C(=O)c1ccccc1Cl)c1ccccc1C(=O)NCC(=O)OCC` the figure was -0.79 (inactive); with `O=C(O)/C=C/C(=O)Nc1cccc([N+](=O)[O-])c1`, 1.26 (inactive). As for `O=S(=O)(c1ccc(Cl)cc1)N1CCN(c2cc(C(F)(F)F)nc3ccccc23)CC1`, the z-score is -1.11 (inactive). With `Cn1c(=O)c2c(nc(NCCc3ccccc3)n2Cc2ccccc2)n(C)c1=O`, the z-score is -1.91 (inactive). `CCc1ccc(C2C(C(=O)OC)=C(C)NC3=C2C(=O)CC(C)(C)C3)cc1` (stereo not given): the z-score is 0.1 (inactive).

As to `CC1=C(C(=O)OCCc2ccccc2)C(c2cccs2)C2=C(CCCC2=O)N1` (stereo not given), the z-score is 0.14 (inactive). In the case of `O=C(Nc1ccccc1)O/N=C1\CCSC1`, the z-score was 0.99 (inactive). With `O=C1Nc2ccccc2C12NNC(=S)NN2`, the z-score was 8.53 (active).

Consider `COCCCn1c2c(c(=O)[nH]c1=O)C(c1ccc(C(=O)O)cc1)C1=C(N2)c2ccccc2C1=O` (stereo not given), for which the z-score was -1.05 (inactive).

`CCc1ccc(C(=O)/C=C/Sc2ccccn2)cc1`: the z-score is 4.22 (active). With `O=C1c2ccccc2C(=O)N1CN1CCC(CCCC2CCN(CN3C(=O)c4ccccc4C3=O)CC2)CC1` the figure was 2.46 (inactive); with `COc1cccc(-c2ccc(-c3noc(-c4cccc(OC)c4)n3)c(OC)n2)c1`, 0.01 (inactive); with `COCCCNC(=S)Nc1ccc(C)cc1C`, -0.42 (inactive). In the case of `O=C(OCCN1CCCCC1)C1COc2ccccc2O1` (stereo not given), the z-score is 3.41 (active). `COCc1cc(C)nc(Nc2ccc(C)cc2)c1C#N`: the z-score is -0.19 (inactive). `CC12CCC(C(=O)O)(CC1=O)C2(C)C` (stereo not given): the z-score was 2.29 (inactive). With `CCOC(=O)C1=C(O)CSC1=Nc1ccc(F)cc1`, the z-score was 2.03 (inactive). For `Cc1ccnc(NC(c2ccc(O)cc2)c2ccc3ccc(C)nc3c2O)c1` (stereo not given), the z-score is 4.59 (active). For `COc1csc2nc(C)cc(C)c12`, the z-score was 2.93 (inactive). With `COc1ccc(O)c(C2=NN3C(C2)c2cc(Cl)ccc2OC3c2cccnc2)c1` (stereo not given), the z-score was -1.34 (inactive). Turning to `O=C1/C(=C/c2ccc3c(c2)OCO3)CCC/C1=C\c1ccc2c(c1)OCO2`, the z-score is -1.56 (inactive). With `CCOC(=O)N/N=C/c1ccccc1Cl` the figure was -1.05 (inactive); with `COC(=O)c1sccc1NNS(=O)(=O)c1ccc(C)cc1`, 0.67 (inactive). In the case of `CC(C)(C)c1ccc(-c2cc(NC(=O)c3ccc(Cl)cc3)n[nH]2)cc1`, the z-score was 1.49 (inactive).

In the case of `COc1cc(OC)cc(-c2nc(-c3ccc(-c4ccccc4)nc3OC)no2)c1`, the z-score is 1.1 (inactive). With `C=CCNC(=O)CSc1nc2c(c(C(F)(F)F)n1)CCc1ccccc1-2`, the z-score is 1.7 (inactive).
